CHRM1 agonist: agonists of human M1 muscarinic receptor | hit rate 0.33% among 360,000 | P11229 | CHO-K1 hM1, Fluo-8 calcium fluorescence, agonist mode; 0% DMSO, 100% acetylcholine EC100 | activation, % at 3 µM;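 active = activation above the run's mean compound activation plus 3 SD, cut at about 16% in these data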;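 note: peak over basal fluorescence ratio within a 140 s kinetic read after compound addition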
Target sequence (P11229 whole entry, looked up): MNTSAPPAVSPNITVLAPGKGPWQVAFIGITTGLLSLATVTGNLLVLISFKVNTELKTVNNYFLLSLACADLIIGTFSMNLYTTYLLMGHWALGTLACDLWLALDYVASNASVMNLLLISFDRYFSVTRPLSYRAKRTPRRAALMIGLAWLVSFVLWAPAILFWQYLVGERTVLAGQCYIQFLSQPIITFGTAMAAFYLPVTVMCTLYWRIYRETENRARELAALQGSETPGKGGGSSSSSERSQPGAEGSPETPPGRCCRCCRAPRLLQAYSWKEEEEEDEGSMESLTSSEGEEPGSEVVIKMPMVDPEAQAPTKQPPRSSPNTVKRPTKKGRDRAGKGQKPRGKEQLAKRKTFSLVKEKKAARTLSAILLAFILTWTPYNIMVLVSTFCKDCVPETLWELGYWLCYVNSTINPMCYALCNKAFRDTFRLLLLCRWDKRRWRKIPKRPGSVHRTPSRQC
CHO-K1 Ca antag: counter-screen for M1 antagonists: effect in parental CHO-K1 cells; hit rate 0.6% among 360,000; inhibition, % at 3 µM; ATP-induced calcium, Fluo-8 fluorescence;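 active = inhibition above a per-plate cutoff, the plate's mean sample inhibition plus 3 SD, cut at about 24% in these data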;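 note: 0% = DMSO plus EC80 ATP and 100% = DMSO alone without ATP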
CHRM1 PAM: positive allosteric modulators of human M1 muscarinic receptor; CHO-K1 hM1, Fluo-8 calcium fluorescence, ACh EC20; 0% = ACh EC20, 100% = maximal ACh; AID 588819; hit rate 0.088% among 360,000; activation, % at 3 µM; P11229; in the data active = activation above about 19%, passing the limit was not always enough
M1 ag parental: M1 agonist counterscreen hit in parental CHO-K1 cells. activation, % at 3 µM. hit rate 0.48% among 360,000. Fluo-8 calcium fluorescence; scaled to maximal ATP response, vehicle zero; in the data active = activation above about 15%;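 note: untransfected CHO-K1 host cells lacking M1 receptor as counterscreen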
CHO-K1 Ca PAM: nonselective activator or artifact in parental CHO-K1 calcium assay; ATP EC20, Fluo-8 calcium fluorescence; 0% at ATP EC20, 100% at ATP max; activation, % at 3 µM; hit rate 0.02% among 360,000;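 active = activation above the run cutoff, the mean activation of all test compounds plus 3 SD, cut at about 40% in these data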;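 note: peak over basal fluorescence ratio in a 140 s read after ATP addition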
CHRM1 antagonist: antagonists of human M1 muscarinic receptor. hit rate 1.3% among 360,000. AID 588852. CHO-K1 hM1, Fluo-8 calcium fluorescence, ACh EC80 antagonist. inhibition, % at 3 µM;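 active = percent inhibition above its own plate's cutoff, namely the mean of that plate's compound wells plus 3 SD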;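 note: peak over basal fluorescence ratio during 140 s after agonist addition; 0% = ACh EC80 plus DMSO and 100% = DMSO alone without agonist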
Starred values were filed as active, the others as inactive; . = no result shown; ! = a repeat was not active. Compounds with a hit are over-represented: about 2.4% of the library has one in this group of screens.

SMILES	CHRM1 agonist	CHO-K1 Ca antag	CHRM1 PAM	M1 ag parental	CHO-K1 Ca PAM	CHRM1 antagonist
O=C1CC(=C(c2ccccc2)c2ccccc2)C(=O)N1CCCCN1CCN(c2ccccc2)CC1	-5	-13	-22	0	15	73*
COc1ccnc(-n2cccc2C#N)c1C#N	-4	-4	-1	1	-8	2
COc1ccc(-n2nc3cc(C)c(NC(C)=O)cc3n2)cc1	-5	30*	-2	-1	-13	1
Cc1csc(NC(=O)c2ccc(Cn3nc(C)c(Br)c3C)o2)n1	-2	14	-10	17*	4	14
O=C(c1ccc([N+](=O)[O-])cc1)N(Cc1cccs1)C1CCS(=O)(=O)C1 (stereo not drawn)	-4	-13	16	1	20	-18
COc1ccc(C(=O)CCc2ccccc2)c(O)c1	-3	29*	-11	2	-27	20
COc1ccccc1N1CCN(C(=O)C2CCCN(S(=O)(=O)c3ccc4c(c3)oc(=O)n4C)C2)CC1 (stereo not drawn)	-3	14	-24	21*	-5	26
CCCNC(=O)C1(C)CCCN(Cc2ccc(Oc3ccccc3)cc2)C1 (stereo not drawn)	-8	0	-25	0	10	40*
CC(C)Oc1ccccc1OCCN(C)C	-13	-9	11	0	24	-4
c1ccc2c(c1)oc1c(-c3cccc4nccn34)cccc12	-4	-15	4	1	19	-10
CCCNC(=O)Cn1c(=O)/c(=C/c2ccc(-c3ccc([N+](=O)[O-])cc3)o2)s/c1=C\C(=O)C(C)(C)C	74*	31*	-18	32*	1	65*
CC(O)(C#CCN1CCCC1)c1ccccc1 (stereo not drawn)	-9	-10	-21	8	20	41*
COc1cc(C(=O)NC(=S)NNC(=O)c2ccc3c(c2)OCO3)cc(OC)c1OC	17*	9	-2	9	8	-4
O=C(O)c1ccc(CSc2nc3ccc(NC(=O)c4ccccc4C(=O)O)cc3s2)cc1	-6	-2	1	1	1	-9
CCCNC1=C(C)C(=O)CC1	-3	24*	-5	0	-8	20
O=C(NCc1cccnc1)C(=O)N/N=C/c1ccccc1[N+](=O)[O-]	-4	-6	15	-1	5	-14
CCOc1cccc2cc(C(=O)Oc3ccc(OC)cc3)c(=O)oc12	6	-1	11	16*	20	-4
CCCn1c(N)c(C(=O)NS(=O)(=O)c2ccc(C)cc2)c(=O)n(C)c1=O	0	6	6	17*	2	-3
CC1=C(NCCc2ccccc2)CCC1=O	-6	-7	0	1	19	-28
COc1ccc(Cl)cc1Cn1c(C)c(C(=O)NCc2cccc(C(F)(F)F)c2)sc1=O	-6	24*	4	0	2	-17
COc1ccc(C(=O)N[C@H](C(=O)NCCc2ccc3c(c2)OCCO3)C(C)C)cc1	-5	-7	9	3	22	-8
O=C1c2ccccc2C(c2nnnn2C2CCCCC2)N1CCc1ccc(O)cc1 (stereo not drawn)	.	-2	.	3	0	.
COc1ccc(C(=O)NC(=S)NNC(=O)c2ccccc2C)cc1	85*	24*	-22	85*	-31	19
Cc1ccc(C(=O)N2CCC(C(=O)c3ccc(F)cc3)CC2)cc1	-2	-2	3	2	-8	1
CC1SC(=Nc2ccccc2)N(S(=O)(=O)c2ccccc2)C1=O (stereo not drawn)	-5	-18	1	1	22	10
O=C(Nc1ccccc1)Nc1cc(Cl)cc(Cl)c1	2	24*	-12	10	4	28
CN1CCC(N(C)C(=S)Nc2ccc(F)cc2)CC1	-4	-4	4	0	4	3
O=C(O)c1ccccc1-c1c2cc(I)c(=O)c(I)c-2oc2c(I)c(O)c(I)cc12	279*	71*	-26	190*	-9	78*!
